BAZ2B block: qHTS Assay for Inhibitors of BAZ2B. AlphaScreen BAZ2B-H3K14Ac peptide displacement. Potency, µM (titrated, usually from 114 µM), most hits filed as inhibitors. hit rate 4.4% among 360,000; note: nearly all actives have a fitted effect of over 60% in size
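AlphaScreen displacement of biotin-H3(5-23)K14Ac peptide (50 nM final) from BAZ2B (50 nM final) in PBS pH 7.4, 0.01% Tween-20; complex preformed 30 min RT, then compounds (top 110 uM) 30 min RT, beads 20 min dark.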
PLK1 PBD block: qHTS for Inhibitors of PLK1-PDB (polo-like kinase 1 - polo-box domain): Primary Screen; Plk1 PBD binding of FITC phosphopeptide, fluorescence polarization; hit rate 2.8% among 360,000; Serine/threonine-protein kinase PLK1 (Homo sapiens), P53350; Potency, µM, most hits filed as inhibitors; AID 720504, 2013; note: series mostly up to about 57 µM; nearly all actives have a fitted effect of over 65% in size
Target sequence (P53350 whole entry, looked up, the tested form may be a part): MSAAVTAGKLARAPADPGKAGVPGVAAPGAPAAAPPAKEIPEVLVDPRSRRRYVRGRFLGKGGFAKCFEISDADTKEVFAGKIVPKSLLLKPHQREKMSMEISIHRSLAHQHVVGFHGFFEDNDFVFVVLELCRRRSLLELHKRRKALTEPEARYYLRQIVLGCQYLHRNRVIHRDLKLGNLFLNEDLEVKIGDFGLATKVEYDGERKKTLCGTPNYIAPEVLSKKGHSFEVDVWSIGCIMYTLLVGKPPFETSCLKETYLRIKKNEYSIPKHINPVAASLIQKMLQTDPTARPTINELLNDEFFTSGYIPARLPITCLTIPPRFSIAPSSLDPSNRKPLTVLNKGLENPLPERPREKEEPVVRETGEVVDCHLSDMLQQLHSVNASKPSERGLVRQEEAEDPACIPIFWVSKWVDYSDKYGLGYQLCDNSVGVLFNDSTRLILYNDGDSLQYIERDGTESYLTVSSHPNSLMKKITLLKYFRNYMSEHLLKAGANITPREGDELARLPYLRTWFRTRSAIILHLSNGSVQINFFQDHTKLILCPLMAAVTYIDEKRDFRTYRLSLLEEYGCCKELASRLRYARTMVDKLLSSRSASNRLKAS
Sfp PPTase inh: qHTS Assay for Inhibitors of Bacillus subtilis Sfp phosphopantetheinyl transferase (PPTase); Biochemical Sfp PPTase activity, qHTS; Potency, µM, most hits filed as inhibitors; 4'-phosphopantetheinyl transferase ffp (Bacillus subtilis), Q9F4F7; AID 1490, 2009; hit rate 3.5% among 310,000;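 note: the enzyme is Sfp with the accession as filed and its product quenches rhodamine fluorescence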
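Compounds were incubated with enzyme (final 15 nM) for 15 min at room temperature before substrate addition started the reaction. Fluorescence at 525 nm excitation, 598 nm emission was recorded immediately and after 30 minutes.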
JMJD2A Tudor: qHTS Assay for Inhibitors of JMJD2A-Tudor Domain; AlphaScreen JMJD2A-Tudor / H3K4me3 peptide binding; Potency, µM (top dose mostly 114 µM), actives largely listed as inhibitors; hit rate 4.4% among 390,000; Lysine-specific demethylase 4A (Homo sapiens), O75164; note: nearly all actives have a fitted effect of over 50% in size
HP1b binding inh: HTS for Inhibitors of HP1-beta Chromodomain Interactions with Methylated Histone Tails. Potency, µM (top dose mostly 114 µM), most hits filed as inhibitors. AID 540317, 2011. Chromobox protein homolog 1 (Homo sapiens), P83916. hit rate 0.56% among 390,000. AlphaScreen HP1-beta / biotin-H3K9me3 peptide binding; note: nearly all actives have a fitted effect of over 70% in size
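HP1-beta protein (50 nM final) preincubated 30 min at room temperature with biotinylated H3(1-18)K9me3 peptide (50 nM) in PBS pH 7.4, 0.01% Tween-20, then compound added for 30 min. AlphaScreen streptavidin donor/nickel chelate acceptor beads (10 ug/mL final), 30 min dark, luminescence read.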
G9a inh: qHTS Assay for Inhibitors of Histone Lysine Methyltransferase G9a; Histone-lysine N-methyltransferase EHMT2 (Homo sapiens), Q96KQ7; G9a H3K9 monomethylation, AlphaScreen, 2 h; Potency, µM (doses to about 102 µM), hits mostly inhibitors; hit rate 8.8% among 350,000; AID 504332, 2011; note: nearly all actives have a fitted effect of over 75% in size
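Readings reflect AlphaScreen signal from monomethyl-H3K9 antibody detection. HMT at 20 nM; substrate b-H3K9 500 nM; cofactor SAM 20 uM; 2 h RT reaction; compounds tested as titrations in qHTS with 15 min preincubation.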
A number is an active result; – = inactive; ? = inconclusive; · = not tested or not shown; ! = not active in a repeat; [ ] = dose if it differs, or a comment. Shown are actives, neighbours in structure and some others; about 12% of the full set was active somewhere. Calls come from the whole dose curve; as a rule, active = well fitted curve in the direction sought with a large enough effect; inconclusive = small, poorly fitted or top-dose-only effect, or another doubt; inactive = no such curve, though single readings can be large; an effect the other way counts as inactive or inconclusive.

SMILES | BAZ2B block | PLK1 PBD block | Sfp PPTase inh | JMJD2A Tudor | HP1b binding inh | G9a inh
Clc1ccc2nc(C(Cl)(Cl)Cl)[nH]c2c1 | · | – | · | · | · | ·
COCCN(C(=O)CSc1nnc(C)n1Cc1ccccc1)c1c(N)n(Cc2ccccc2)c(=O)[nH]c1=O | · | 26.7µM | – | ? | – | ?
CCOc1ccccc1NS(=O)(=O)c1c(C)[nH]c(C)c1C(=O)N1CCCCC1 | – | – | – | – | – | –
CCOC(=O)C1(C)C=C(Nc2ccc(C)cc2)C(=O)N1c1ccccc1 (configuration not stated) | – | · | · | – | – | –
CCN1CCN(C(=O)C(C)Nc2cc(Cl)c(OC)cc2OC)CC1 (configuration not stated) | · | – | – | – | – | 40µM
Fc1ccc(SCCc2ccncc2)cc1 | 22µM! | 24µM | – | – | – | 50µM!
COc1ccc(/C=C/C(=O)Nc2ccc(S(=O)(=O)N3CCOCC3)cc2)c(OC)c1 | – | – | · | – | – | ?
CC/C(O)=C(\C#N)c1nnc2n1CCCCC2 | 79.4µM | – | 89.1µM | 3.55µM | – | –[0.501 µM]
CCN1CCN(S(=O)(=O)c2ccc(Cl)c(C(=O)N(CC)Cc3ccccc3)c2)CC1 | – | – | · | – | – | 14µM
COc1cc(Br)cc2cc(C(=O)N3CCOCC3)c(=O)oc12 | – | – | – | – | – | ·
CN1C(=O)/C(=C/c2ccco2)SC1=Nc1ccc(N2CCOCC2)cc1 | 7.94µM | – | – | – | ? | 7.08µM
CC1CCCC(C)N1/N=C/c1ccc([N+](=O)[O-])cc1 (configuration not stated) | 40µM | – | – | 35µM | ? | –[2.33 µM]
CC(O)CC(C)O (configuration not stated) | – | – | · | – | – | –[0.501 µM]
CCOc1ccc(CCNC(=O)c2ccc(CS(=O)(=O)c3ccccc3C)o2)cc1OCC | – | · | · | – | – | –
O=C(O)c1ccc(NC(=S)NC(=O)c2cncc(Br)c2)cc1 | ? | – | – | – | – | 39.8µM
COc1ccc(/C=C2\SC(=S)N(N3CCOCC3)C2=O)c(OC)c1 | – | – | – | ? | ? | –
CCCOc1ccc(Cc2c(COCC)[nH]c(=S)[nH]c2=O)cc1 | – | ? | – | – | – | 45µM
COc1ccc(/C=C2\SC(=S)NC2=O)cc1OS(=O)(=O)c1ccc(NC(C)=O)cc1 | – | ? | – | – | – | ?
Cc1ccc(C)c(S(=O)(=O)c2nnn3c2nc(Nc2ccc(C)c(C)c2)c2ccccc23)c1 | – | · | · | – | – | –
COc1cccc(/C=N/NC(=S)Nc2cccc(S(=O)(=O)N(C)C)c2)c1 | ? | 8.44µM | 10µM | ? | ? | 8.91µM
COc1cccc(/C=C2\CC(C)Cc3c2nc2ccccc2c3C(=O)O)c1OC (configuration not stated) | – | – | 32µM | – | – | 50µM
Cn1c(=O)c2c(nc(NC(Cc3ccccc3)C(=O)O)n2Cc2ccccc2)n(C)c1=O (configuration not stated) | ? | – | – | – | – | 56µM
O=S(=O)(c1ccc(Br)cc1)N1CCCN(Cc2cccc(F)c2)CC1 | – | – | – | – | – | ?
COc1ccc(NC(=S)Nc2ccccc2)c(OC)c1 | – | – | – | – | – | 16µM
O=S1(=O)N=C(Oc2cccc(Cl)c2)c2ccccc21 | · | · | · | – | · | ·
CN(C)c1ccc(/C=C/C(=O)c2cc(Cl)ccc2O)cc1 | 6.31µM | – | – | 12.6µM | ? | 3.98µM
CC[C@@]1(c2cccc(C)c2)C(=O)N(C(=O)OC)N1C(=O)OC | ? | 9.47µM | – | – | – | 44.7µM
